# Screening results as filed in PubChem.
# Shown are actives, neighbours in structure and some others; about 19% of the full set was active somewhere.
# IL1B secr inh = blocks inflammasome-driven IL-1 beta release; THP-1 LPS/ATP IL-1B secretion, AlphaLISA, 16 h; hits give low values; activity change, % at 57.5 µM; 4.7% of 360,000 active; in the data active = activity change below about -50%; inconclusive = mostly about -30% to -49%
#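 Secreted IL-1B measured by AlphaLISA bead assay after 16 h compound exposure of THP-1 cells; compounds (final up to 57.5 uM) added 1 h before LPS (250 ng/mL) and ATP (1.25 mM) stimulation; lower signal means less secretion.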
# HT1080 IDH1KD tx = HT-1080 IDH1 knockdown cell toxicity (counter line). HT-1080 IDH1 knockdown viability, ATP luminescence, 48 h. Potency, µM (titrated, usually from 46.1 µM), for inactives: top-dose activity, negative = toxicity, actives largely listed as cytotoxic. 2% of 360,000 active. AID 686971;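 note: potency is the fitted concentration of half-maximal effect; 0% = DMSO wells and -100% = cell-free medium wells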
#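 Luminescent ATP read-out (CellTiter-Glo, 10 min at room temperature) after 48 h compound exposure at 37 °C gave viability of IDH1-knockdown HT-1080 cells. Activity was normalised to DMSO and cell-free wells, then fitted as concentration-response curves.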
# DT40 TDP1 CPT = growth inhibition of DT40 Tdp1-/-;hTDP1 cells with camptothecin (screen for TDP1 inhibitors) | Potency, µM (series often up to 46.2 µM), without a hit: at the top dose activity change, negative = growth inhibition, actives largely listed as inhibitors | chicken DT40 Tdp1-/-;hTDP1 cells + 20 nM CPT, ATP luminescence, 48 h | 12% of 420,000 active; note: potency is the fitted concentration of half-maximal effect; nearly all actives have a fitted effect of over 55% in size
#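 Chicken DT40 Tdp1-/- cells stably complemented with human TDP1 were seeded at 400 cells/well in medium containing 20 nM camptothecin, exposed to pin-transferred compounds, and grown at 37 °C for at least 48 hr. Viability was read as ATP luminescence.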
# DT40 TDP1 no CPT = qHTS for Inhibitors of human tyrosyl-DNA phosphodiesterase 1 (TDP1): qHTS in cells in absence of CPT | 15% of 420,000 active | Potency, µM (doses to about 46.2 µM), for inactives: at the top dose activity change, negative = growth inhibition, usual class: inhibitors | AID 686978, 2013 | DT40 Tdp1-/- hTDP1 cells, no CPT, ATP luminescence, 48 h; note: potency is the fitted concentration of half-maximal effect; nearly all actives have a fitted effect of over 55% in size
#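 Chicken DT40 Tdp1-/- cells complemented with human TDP1, screened without camptothecin (DMSO vehicle only), 400 cells/well. Compounds pin-transferred, cells incubated at 37 °C for at least 48 hr. Growth read as ATP-dependent luminescence (CellTiter-Glo, 30 min at RT).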
# HT1080NT lethal = kills 2HG-producing HT-1080-NT fibrosarcoma cells; HT-1080-NT fibrosarcoma viability, CellTiter-Glo ATP luminescence, 48 h; Potency, µM (titrated, usually from 46.1 µM), for inactives: at the highest dose activity, negative = less viability, most hits filed as cytotoxic; 1.6% of 360,000 active; AID 686970;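 note: NT is the 2HG producing partner of a matched IDH1 knockdown line; potency is the fitted concentration of half-maximal effect; 0% = DMSO-treated cells and -100% = media-only wells without cells; nearly all actives have a fitted effect of over 55% in size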
#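 Read-out is CellTiter-Glo luminescence after 10 minutes at room temperature, following 48 hours' compound treatment of HT-1080-NT cells (750 cells/well, RPMI, 5% FBS, 37 degrees C).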
# Starred values were filed as active, the others as inactive; ? = inconclusive; · = no result shown; [ ] = remark or other dose. Unless noted, calls come from the whole dose curve; as a rule, active = well fitted curve in the direction sought with a large enough effect; inconclusive = small, poorly fitted or top-dose-only effect, or another doubt; inactive = no such curve, though single readings can be large; an effect the other way counts as inactive or inconclusive. Unless noted, % is set by controls: 0 for no effect and ±100 for the full control effect.
SMILES,IL1B secr inh,HT1080 IDH1KD tx,DT40 TDP1 CPT,DT40 TDP1 no CPT,HT1080NT lethal
COc1ccc(CCNC(=O)CCCn2c(=O)c3ccccc3n(Cc3ccccc3C#N)c2=O)cc1OC,·,·,2%,-18%,·
Cc1noc(C)c1S(=O)(=O)N1CCC(C(=O)N2CCN(c3ccccc3)CC2)CC1,·,·,0%,?,·
O=C(NCCN1CCOCC1)c1ccc(=O)n(Cc2ccc(Cl)cc2)c1,18,25%,1%,7%,17%
Cc1cc(C)cc(NC(=O)CSc2nc3sc4c(c3c(=O)[nH]2)CCCC4)c1,·,·,-21%,-29%,·
CC(C)(C)c1ccc(C(=O)N2CCC(NC(=O)c3ccccc3)CC2)cc1,7,-2%,15µM*,?,-15%
CN1CCN(C(=O)C2Cc3c(-c4cccc(F)c4)ccnc3O2)CC1 (centres undefined),10,7%,-18%,-9%,14%
O=S(=O)(Cc1ccccc1)N1CCC(c2nc(-c3cccs3)no2)CC1,31,6%,9%,-23%,4%
COc1cccc(CNC(=O)C(C)n2ccc3cc(S(=O)(=O)N4CCCC4)ccc32)c1 (centres undefined),0,-13%,?,-29%,-5%
O=C(N/N=C/c1cc([N+](=O)[O-])ccc1O)c1ccc(COc2ccc3c(c2)CCC3)o1,119,?,2.6µM*,3.3µM*,?
O=C(c1ccc(Cl)c([N+](=O)[O-])c1)N(Cc1cccc(Cl)c1)C1CCS(=O)(=O)C1 (centres undefined),-93*,5%,?,?,-2%
CCN1C(=O)[C@H]2[C@@H](c3ccc(SC4CCCCC4)cc3)N[C@@](CC(C)C)(C(=O)OC)[C@H]2C1=O,-23,3%,?,21µM*,-25%
CC(=O)c1ccc(OC2(C)CCN(Cc3ccc4ccccc4c3)C2)cc1 (centres undefined),-9,-9%,-22%,?,-9%
COCOc1cccc(CN2CCC2(C)C(=O)Nc2ccc(C)c(O)c2)c1 (centres undefined),-15,?,26µM*,18µM*,-20%
Cc1ccc(S(=O)(=O)c2ccc(Cl)cc2)cc1S(=O)(=O)N1CCN(C)CC1,3,-19%,14µM*,?,-3%
CCOCC(=O)Nc1c(C(=O)Nc2ccc3c(c2)OCCO3)oc2ccccc12,0,?,?,8.2µM*,?
O=C(CSc1ncnc2c1nnn2-c1ccc(F)cc1)NCc1ccco1,-4,-3%,?,15µM*,-6%
COc1ccccc1C(=O)NNC(=O)c1ccccc1Br,34,8%,-7%,8%,2%
CC(C)Nc1nc(SC(C)C(=O)Nc2ccccc2)nc(N(C)C)n1 (centres undefined),-87*,-13%,7%,-27%,-16%
O=C1C=CC(=Nc2cccc3c2C(=O)c2ccccc2-3)O1,-93*,-53%,-82%,?,0%
CCCSc1oc(-c2cccs2)nc1S(=O)(=O)c1ccc(C)cc1,·,·,18µM*,?,·
CC(C)NC(=O)Nc1ccc2c(c1)C(=O)N([C@H](C)CO)C[C@H](C)[C@@H](CN(C)S(=O)(=O)c1ccccc1)O2,11,4%,-9%,-5%,3%
CN(C(=O)c1sc2nc(N3CCOCC3)c3c(c2c1N)CCCC3)c1ccccc1,-1,-24%,?,23µM*,-11%
CC(=O)c1ccc(N2CCN(C(=O)C3CCN(S(=O)(=O)c4ccc5c(c4)CC(C)N5C(C)=O)CC3)CC2)cc1 (centres undefined),-8,-4%,18µM*,?,0%
CC(=O)Oc1ccc(N(C(C)=O)S(=O)(=O)c2ccc(Cl)cc2)c2ccccc12,57,?,29µM*,?,?
O=C(c1cccc(O)c1)N1CCN(C(=O)C2CC2)CC1,13,-8%,-13%,-3%,0%
CCNc1nc(C#N)nc(N2CCOCC2)n1,·,·,?,13µM*,·
COc1ccc(NC(=S)N(CCC(C)C)C2CCN(C(C)C)CC2)cc1Cl,?,-13%,-16%,?,-19%
